Assay results taken from PubChem BioAssay (Tox21).
Values joined by “and” are separate entries in the source; they are usually repeats but may differ in a detail not shown here. Equal entries are not always repeated. Results filed as inconclusive are left out. Entries that show only a call come without a potency. Active and inactive are the calls of the source. Unless noted, calls come from the whole dose curve; as a rule, active = well fitted curve in the direction sought with a large enough effect in the repeat runs; inconclusive = weak or mixed curves; inactive = no such curve, though single readings can be large; an effect the other way counts as inactive or inconclusive.

Key:
[1] = test system: thyroid hormone receptor (rat, GH3 cells); experiment: qHTS assay to identify small molecule agonists of the thyroid receptor (TR) signaling pathway (AID 743066; calls by dose curve)
[2] = biological target: Estrogen receptor (Homo sapiens) (UniProt P03372); experiment: qHTS assay to identify small molecule antagonists of the estrogen receptor alpha (ER-alpha) signaling pathway (AID 743069; active = well fitted curve in the direction sought with a large enough effect in the signal ratio in the repeat runs, not every such curve was filed as active; the % refers to the signal ratio)
Sequence of Estrogen receptor (Homo sapiens) (P03372 whole entry, looked up): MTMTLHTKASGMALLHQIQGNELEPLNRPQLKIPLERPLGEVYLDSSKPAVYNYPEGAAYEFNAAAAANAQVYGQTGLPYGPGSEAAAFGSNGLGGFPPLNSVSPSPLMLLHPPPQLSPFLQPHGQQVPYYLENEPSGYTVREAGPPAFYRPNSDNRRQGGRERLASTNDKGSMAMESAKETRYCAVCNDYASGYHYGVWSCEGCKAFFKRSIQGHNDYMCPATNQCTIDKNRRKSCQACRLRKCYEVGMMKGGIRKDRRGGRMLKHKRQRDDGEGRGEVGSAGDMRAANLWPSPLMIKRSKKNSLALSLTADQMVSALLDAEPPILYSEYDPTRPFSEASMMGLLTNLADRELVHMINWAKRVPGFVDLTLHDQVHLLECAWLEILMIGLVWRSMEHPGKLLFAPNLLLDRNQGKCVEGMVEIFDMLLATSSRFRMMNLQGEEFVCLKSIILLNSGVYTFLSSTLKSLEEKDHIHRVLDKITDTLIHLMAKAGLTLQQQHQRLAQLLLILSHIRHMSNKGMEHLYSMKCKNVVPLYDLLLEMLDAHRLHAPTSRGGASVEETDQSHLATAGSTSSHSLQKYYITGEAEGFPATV
Outline: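 Estradiol-stimulated ER-alpha-UAS-bla HEK293 cells, 18 hr compound exposure at 37C. LiveBLAzer B/G substrate, 2 hr RT, fluorescence read.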

[3] = biological target: Estrogen receptor (Homo sapiens) (UniProt P03372); experiment: qHTS assay to identify small molecule agonists of the estrogen receptor alpha (ER-alpha) signaling pathway (AID 743075; calls by dose curve;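 note: HEK293 GripTite cells with ER-alpha and UAS-driven beta-lactamase reporter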)
[4] = biological target: Estrogen receptor (Homo sapiens) (UniProt P03372); experiment: qHTS assay to identify small molecule agonists of the estrogen receptor alpha (ER-alpha) signaling pathway using the BG1 cell line (AID 743079); details: BG1Luc4E2 cells, ERE-luciferase agonist, 22 h; activation: at 70.3 µM (top of the series); note: nearly all actives have a fitted effect of over 20% in size
[5] = qHTS assay to identify small molecule antagonists of the estrogen receptor alpha (ER-alpha) signaling pathway using the BG1 cell line (AID 743080; calls by dose curve;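 note: BG1 cells stimulated with 17beta-estradiol alongside compound; nearly all actives have a fitted effect of over 25% in size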; note: potency is the fitted concentration of half-maximal effect); details: BG1Luc4E2 ERE-luciferase antagonist mode, luminescence; activity change, negative = inhibition: at 70.3 µM (top of the series)
Outline: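 BG1-Luc-4E2 cells (endogenous full-length ER-alpha, stable 4×ERE-luciferase) were starved 5 days in phenol-red-free medium with 10% charcoal-stripped FBS, plated 24 h, then given compound plus 17beta-estradiol for 21.5 h at 37 C; ONE-Glo luminescence read after 30 min.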

[6] = qHTS assay to identify small molecule antagonists of the estrogen receptor alpha (ER-alpha) signaling pathway using the BG1 cell line - cell viability counter screen (AID 743081);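 note: compound given together with 17beta-estradiol as the ER stimulus; nearly all actives have a fitted effect of over 45% in size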
Aromatase (Homo sapiens) = Aromatase (Homo sapiens) (UniProt P11511); experiment: qHTS assay to identify aromatase inhibitors (AID 743083); note: nearly all actives have a fitted effect of over 55% in size; note: potency is the fitted concentration of half-maximal effect
Sequence of Aromatase (Homo sapiens) (P11511 whole entry, looked up): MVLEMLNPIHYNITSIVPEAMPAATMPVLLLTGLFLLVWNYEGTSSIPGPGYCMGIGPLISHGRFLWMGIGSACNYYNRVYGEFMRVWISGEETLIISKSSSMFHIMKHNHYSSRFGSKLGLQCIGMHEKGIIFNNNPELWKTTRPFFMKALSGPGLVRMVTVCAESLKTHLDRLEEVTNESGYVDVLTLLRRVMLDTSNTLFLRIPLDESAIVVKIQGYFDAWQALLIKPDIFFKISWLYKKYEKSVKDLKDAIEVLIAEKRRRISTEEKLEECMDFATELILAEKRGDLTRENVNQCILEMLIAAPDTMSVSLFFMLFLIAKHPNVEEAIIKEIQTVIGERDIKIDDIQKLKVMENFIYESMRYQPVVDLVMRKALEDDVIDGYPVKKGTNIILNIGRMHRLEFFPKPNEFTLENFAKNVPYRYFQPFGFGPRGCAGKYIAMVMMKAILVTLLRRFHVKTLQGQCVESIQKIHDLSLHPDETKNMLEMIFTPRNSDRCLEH

[7] = qHTS assay to identify aromatase inhibitors - cell viability counter screen (AID 743084);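 note: cells stimulated with testosterone during compound exposure; nearly all actives have a fitted effect of over 55% in size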; note: potency is the fitted concentration of half-maximal effect
[8] = biological target: Aryl hydrocarbon receptor (Homo sapiens) (UniProt P35869); experiment: qHTS assay to identify small molecule that activate the aryl hydrocarbon receptor (AhR) signaling pathway (AID 743085); note: nearly all actives have a fitted effect of over 15% in size; note: potency is the fitted concentration of half-maximal effect;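 for activation: HG2L7.5c1 human HepG2 liver cells with stably integrated DRE-driven firefly reporter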
Sequence of Aryl hydrocarbon receptor (Homo sapiens) (P35869 whole entry, looked up): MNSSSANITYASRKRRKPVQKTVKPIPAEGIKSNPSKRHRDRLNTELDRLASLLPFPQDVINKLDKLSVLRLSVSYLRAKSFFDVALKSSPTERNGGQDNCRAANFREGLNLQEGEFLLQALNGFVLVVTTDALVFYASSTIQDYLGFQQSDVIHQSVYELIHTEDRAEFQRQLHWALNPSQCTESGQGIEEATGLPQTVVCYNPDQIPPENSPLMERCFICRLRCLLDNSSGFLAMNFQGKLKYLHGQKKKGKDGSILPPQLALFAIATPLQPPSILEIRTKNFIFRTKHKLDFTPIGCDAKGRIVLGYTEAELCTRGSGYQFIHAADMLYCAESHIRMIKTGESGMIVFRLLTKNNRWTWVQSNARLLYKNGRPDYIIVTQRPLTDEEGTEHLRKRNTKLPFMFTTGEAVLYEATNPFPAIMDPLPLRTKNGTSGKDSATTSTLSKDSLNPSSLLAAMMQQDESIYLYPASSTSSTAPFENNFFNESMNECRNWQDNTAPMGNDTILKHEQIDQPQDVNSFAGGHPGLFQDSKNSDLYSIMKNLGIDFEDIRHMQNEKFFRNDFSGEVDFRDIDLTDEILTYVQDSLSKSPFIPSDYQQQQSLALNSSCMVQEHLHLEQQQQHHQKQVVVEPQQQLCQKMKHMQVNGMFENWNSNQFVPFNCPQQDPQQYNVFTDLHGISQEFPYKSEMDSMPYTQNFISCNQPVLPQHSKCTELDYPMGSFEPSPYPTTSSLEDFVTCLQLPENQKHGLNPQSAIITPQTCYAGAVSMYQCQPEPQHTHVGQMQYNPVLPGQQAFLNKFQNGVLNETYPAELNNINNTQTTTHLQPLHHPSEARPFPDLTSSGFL
Outline: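 Cell line HG2L7.5c1 (human hepatoma, 20× DRE-luc). Plated, 5 h 37C, compound/DMSO added, 24 h 37C. CellTiter-Fluor 30 min 37C → fluorescence; then ONE-Glo 30 min RT → luminescence.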

[9] = qHTS assay to identify small molecule that activate the aryl hydrocarbon receptor (AhR) signaling pathway - cell viability counter screen (AID 743086); note: nearly all actives have a fitted effect of over 45% in size; note: potency is the fitted concentration of half-maximal effect
Outline: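 HepG2-AhR-luc (HG2L7.5c1) cells, 4000/well, were preincubated 5 h at 37C, exposed to compound in qHTS format for 24 hr at 37C, then given CellTiter-Fluor for 30 min; viability was read as fluorescence in the reporter wells.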

[10] = biological target: Peroxisome proliferator-activated receptor gamma (Homo sapiens) (UniProt P37231); experiment: qHTS assay to identify small molecule agonists of the peroxisome proliferator-activated receptor gamma (PPARg) signaling pathway (AID 743094; active = well fitted activation curve with a large enough effect in the signal ratio in the repeat runs, not every such curve was filed as active; the % refers to the signal ratio)
Sequence of Peroxisome proliferator-activated receptor gamma (Homo sapiens) (P37231 whole entry, looked up): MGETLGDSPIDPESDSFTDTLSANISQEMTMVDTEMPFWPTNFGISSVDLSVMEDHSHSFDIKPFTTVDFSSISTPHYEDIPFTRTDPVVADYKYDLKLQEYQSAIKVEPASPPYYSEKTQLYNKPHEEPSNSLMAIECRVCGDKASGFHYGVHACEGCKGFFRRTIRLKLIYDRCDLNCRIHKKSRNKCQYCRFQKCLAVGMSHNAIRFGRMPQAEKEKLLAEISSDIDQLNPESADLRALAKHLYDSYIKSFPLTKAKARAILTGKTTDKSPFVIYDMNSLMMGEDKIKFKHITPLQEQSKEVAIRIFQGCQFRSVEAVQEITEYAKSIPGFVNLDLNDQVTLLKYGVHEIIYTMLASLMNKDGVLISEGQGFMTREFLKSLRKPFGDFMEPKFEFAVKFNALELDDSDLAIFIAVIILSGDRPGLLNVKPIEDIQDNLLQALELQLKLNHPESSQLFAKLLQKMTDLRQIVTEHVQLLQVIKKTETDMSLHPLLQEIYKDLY
Outline: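 Beta-lactamase FRET fluorescence was the read-out after a 1 h room-temperature substrate step, following 17 h compound treatment at 37C of HEK293H cells expressing a UAS-driven bla reporter responsive to PPARg.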

[11] = qHTS assay to identify small molecule antagonists of the peroxisome proliferator-activated receptor gamma (PPARg) signaling pathway - cell viability counter screen (AID 743194); note: nearly all actives have a fitted effect of over 55% in size; note: potency is the fitted concentration of half-maximal effect
Outline: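 PPARg-UAS-bla HEK293H cells were plated, rested 5 h at 37 C, then treated with compounds plus rosiglitazone (50 nM final) for 17 h at 37 C; viability was then read by CellTiter-Glo luminescence after 30 min at room temperature.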

[12] = qHTS assay for small molecule agonists of the antioxidant response element (ARE) signaling pathway (AID 743202; active = well fitted activation curve with a large enough effect in the signal ratio in the repeat runs, not every such curve was filed as active; the % refers to the signal ratio; note: potency is the fitted concentration of half-maximal effect)
Outline: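 Compounds delivered in DMSO to ARE-bla HepG2 cells (2,000 cells/well, pre-incubated 5 h) and left 16 h at 37 C. LiveBLAzer B/G FRET substrate then added for 2 h at RT before fluorescence reading.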

[13] = qHTS assay for small molecule agonists of the antioxidant response element (ARE) signaling pathway - cell viability counter screen (AID 743203; calls by dose curve; note: nearly all actives have a fitted effect of over 55% in size; note: potency is the fitted concentration of half-maximal effect)
Outline: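 HepG2 cells carrying ARE-driven beta-lactamase; 2,000 cells/well; 5 hrs plating; compound pinned from DMSO; 16 hrs 37C/5% CO2; CellTiter-Glo added; 30 min RT; luminescence.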

[14] = qHTS assay for small molecule activators of the heat shock response signaling pathway - cell viability counter screen (AID 743209); note: nearly all actives have a fitted effect of over 50% in size; note: potency is the fitted concentration of half-maximal effect
Outline: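 Luminescence from CellTiter-Glo, added after the beta-lactamase FRET read, gave the viability signal. Cells were HSE-bla HeLa treated with DMSO-dissolved compounds for 5 h at 37 C following overnight plating.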

[15] = qHTS assay for small molecule activators of the heat shock response signaling pathway (AID 743210; active = well fitted activation curve with a large enough effect in the signal ratio in the repeat runs, with a control signal flat, not every such curve was filed as active; the % refers to the signal ratio;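 note: HeLa cells with beta-lactamase reporter driven by heat shock elements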)
Outline: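 Reporter gene assay: HeLa cells stably bearing an HSE-bla construct, compound treatment 5 h at 37 C, LiveBLAzer substrate 2.5 h at RT, fluorescence intensity.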

[16] = qHTS assay to identify small molecule antagonists of the estrogen receptor alpha (ER-alpha) signaling pathway - cell viability counter screen (AID 743074; calls by dose curve;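 note: HEK293 cells carrying ER-alpha-UAS-bla reporter stimulated with 17beta-estradiol; nearly all actives have a fitted effect of over 45% in size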; note: potency is the fitted concentration of half-maximal effect)
[17] = qHTS assay to identify small molecule antagonists of the thyroid receptor (TR) signaling pathway (AID 743065); note: nearly all actives have a fitted effect of over 55% in size; note: potency is the fitted concentration of half-maximal effect
Outline: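 GH3.TRE-Luc rat pituitary cells carrying two TR response elements driving luciferase were plated for 4 h, given compound plus 1 nM T3 (final), and incubated 23.5 h at 37 C. ONE-Glo luminescence measured reporter inhibition; CellTiter-Fluor fluorescence tracked cytotoxicity.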

[18] = biological target: Peroxisome proliferator-activated receptor gamma (Homo sapiens) (UniProt P37231); experiment: qHTS assay to identify small molecule antagonists of the peroxisome proliferator-activated receptor gamma (PPARg) signaling pathway (AID 743191; calls by dose curve; note: nearly all actives have a fitted effect of over 30% in size)
Outline: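 GeneBLAzer PPARg UAS-bla HEK293H cells carrying a UAS-driven beta-lactamase reporter were plated at 3000 cells/well, preincubated 5 h at 37C, then given compound for 17 h at 37C; LiveBLAzer B/G FRET substrate was read after 1 h at room temperature.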

## CCO[Si](CCCSSSSCCC[Si](OCC)(OCC)OCC)(OCC)OCC
[1]
  Potency: inactive
[2]
  Potency: inactive
[3]
  Potency: inactive
[4]
  Potency: inactive
[5]
  Potency: inactive
[6]
  Potency: inactive
Aromatase (Homo sapiens)
  Potency: inactive
[7]
  Potency: inactive
[8]
  Potency: inactive
[9]
  Potency: inactive
[10]
  Potency: inactive
[11]
  Potency: inactive
[12]
  Potency: inactive
[13]
  Potency: inactive
[14]
  Potency: inactive
[15]
  Potency: inactive

## CCCCC(CC)COC(=O)c1ccc(O)cc1 (configuration not stated)
[1]
  Potency: inactive
[16]
  Potency: 54.7 µM (active)
[6]
  Potency: inactive
Aromatase (Homo sapiens)
  Potency: 15.3 µM (active) and 19.3 µM (active)
[7]
  Potency: 27.2 µM (active)
[8]
  Potency: inactive
[9]
  Potency: inactive
[11]
  Potency: 48.8 µM (active)
[13]
  Potency: inactive
[14]
  Potency: 24.5 µM (active)

## NC(=O)c1nc(-c2cccc(-c3cc(F)ccc3OCC(F)(F)C(F)(F)F)c2)n[nH]1
[3]
  Potency: inactive
[5]
  Potency: 68.6 µM (active)
[6]
  Potency: inactive
Aromatase (Homo sapiens)
  Potency: 30.6 µM (active)
[7]
  Potency: 43.3 µM (active)
[8]
  Potency: inactive

## CN(C)c1ccc(N=NS(=O)(=O)O)cc1
[17]
  Potency: inactive
[1]
  Potency: inactive
[8]
  Potency: 14.5 µM (active)
[12]
  Potency: 8.63 µM (active)
[13]
  Potency: inactive

## C[C@H]1O[C@@H](O[C@H]2[C@@H](O)C[C@H](O[C@H]3[C@@H](O)C[C@H](O[C@H]4CC[C@@]5(C)[C@H](CC[C@@H]6[C@@H]5C[C@@H](O)[C@]5(C)[C@@H](C7=CC(=O)OC7)CC[C@]65O)C4)O[C@@H]3C)O[C@@H]2C)C[C@H](O)[C@@H]1O
[16]
  Potency: 0.0195 µM (active)
[6]
  Potency: inactive
Aromatase (Homo sapiens)
  Potency: inactive
[7]
  Potency: inactive
[8]
  Potency: inactive
[9]
  Potency: inactive
[11]
  Potency: 21.9 nM (active) and 4.8 nM (active)
[13]
  Potency: 12.2 nM (active) and 7.6 nM (active)
[14]
  Potency: 55 nM (active) and 13.6 nM (active)
[15]
  Potency: inactive

## Clc1ccccc1CN1CCc2sccc2C1
[1]
  Potency: inactive
[16]
  Potency: inactive
[6]
  Potency: inactive
Aromatase (Homo sapiens)
  Potency: inactive
[7]
  Potency: inactive
[8]
  Potency: inactive
[9]
  Potency: inactive
[11]
  Potency: inactive
[14]
  Potency: inactive

## CC(C)c1ccc(O)c(C(C)C)c1
[1]
  Potency: inactive
[2]
  Potency: inactive
[3]
  Potency: inactive
[4]
  Potency: inactive
[5]
  Potency: 54.5 µM (active)
[6]
  Potency: inactive
[8]
  Potency: inactive
[9]
  Potency: inactive
[11]
  Potency: inactive

## c1cc2c3c(c1)ccc1cccc(c13)C2
[17]
  Potency: inactive
[1]
  Potency: inactive
[16]
  Potency: inactive
[6]
  Potency: inactive
Aromatase (Homo sapiens)
  Potency: inactive
[7]
  Potency: inactive
[8]
  Potency: inactive
[9]
  Potency: inactive

## Brc1ccccc1-c1ccccc1
[1]
  Potency: inactive
[9]
  Potency: inactive

## CC(C)OC(=O)c1cc(C(=O)OC(C)C)cc([N+](=O)[O-])c1
[17]
  Potency: inactive
[1]
  Potency: inactive
[7]
  Potency: inactive
[9]
  Potency: inactive
[13]
  Potency: inactive
[14]
  Potency: inactive

## CCC1(c2cnc[nH]2)Cc2ccccc2C1
[11]
  Potency: inactive
[13]
  Potency: inactive

## O=C(Oc1ccccc1)c1cccc(C(=O)Oc2ccccc2)c1
[17]
  Potency: inactive
[1]
  Potency: inactive
Aromatase (Homo sapiens)
  Potency: inactive
[9]
  Potency: inactive
[14]
  Potency: inactive

## CCCCCCC(C)OC(=O)COc1nc(F)c(Cl)c(N)c1Cl (configuration not stated)
[1]
  Potency: inactive
[16]
  Potency: inactive
[6]
  Potency: inactive
[9]
  Potency: inactive
[12]
  Potency: inactive
[13]
  Potency: inactive

## C=CC(=C)CCC=C(C)C
[17]
  Potency: inactive
[1]
  Potency: inactive
[16]
  Potency: inactive
[6]
  Potency: inactive
Aromatase (Homo sapiens)
  Potency: inactive
[7]
  Potency: inactive
[9]
  Potency: inactive
[11]
  Potency: inactive
[13]
  Potency: inactive

## CCCCN(CCCC)CCC(O)c1cc2c(Cl)cc(Cl)cc2c2cc(C(F)(F)F)ccc12 (configuration not stated)
[2]
  Potency: inactive
[16]
  Potency: inactive
[3]
  Potency: inactive
[4]
  Potency: inactive
[5]
  Potency: inactive
[6]
  Potency: inactive
Aromatase (Homo sapiens)
  Potency: inactive
[7]
  Potency: inactive
[8]
  Potency: inactive
[9]
  Potency: inactive
[13]
  Potency: inactive
[14]
  Potency: inactive
[15]
  Potency: inactive

## C=CC(=O)OCCC#N
[17]
  Potency: 54.8 µM (active)
[1]
  Potency: inactive
[16]
  Potency: inactive
[6]
  Potency: inactive
[8]
  Potency: inactive
[9]
  Potency: inactive
[12]
  Potency: 34.6 µM (active)
[13]
  Potency: inactive

## Clc1ccc(C(Cn2ccnc2)OCc2c(Cl)cccc2Cl)c(Cl)c1 (configuration not stated)
[17]
  Potency: 11.4 µM (active)
[16]
  Potency: inactive
[4]
  Potency: inactive
[5]
  Potency: inactive
[6]
  Potency: inactive
Aromatase (Homo sapiens)
  Potency: 10.1 µM (active)
[7]
  Potency: inactive
[9]
  Potency: inactive
[10]
  Potency: inactive

## Cc1ccc(-n2[nH]c(C)c(N=Nc3cccc(-c4cccc(C(=O)O)c4)c3O)c2=O)cc1C
[11]
  Potency: 2.37 µM (active)
[13]
  Potency: inactive
[14]
  Potency: inactive

## S=C(SSSSSSC(=S)N1CCCCC1)N1CCCCC1
[1]
  Potency: inactive
[2]
  Potency: inactive
[3]
  Potency: inactive
[4]
  Potency: inactive
[6]
  Potency: inactive
Aromatase (Homo sapiens)
  Potency: 0.268 µM (active)
[7]
  Potency: 0.379 µM (active)
[8]
  Potency: inactive
[9]
  Potency: 2.39 µM (active)
[18]
  Potency: inactive
[11]
  Potency: inactive
[13]
  Potency: inactive
[14]
  Potency: 0.0763 µM (active)

## Clc1ccc(C(c2ccccc2Cl)C(Cl)Cl)cc1 (configuration not stated)
[1]
  Potency: inactive
[16]
  Potency: inactive
[6]
  Potency: inactive
Aromatase (Homo sapiens)
  Potency: inactive
[7]
  Potency: inactive
[8]
  Potency: inactive
[9]
  Potency: inactive
[10]
  Potency: inactive
[18]
  Potency: inactive
[11]
  Potency: 54.9 µM (active)
[13]
  Potency: inactive
[14]
  Potency: inactive

## C[n+]1c2cc(N)ccc2cc2ccc(N)cc21 (tested in a mixture with another compound)
[17]
  Potency: 6.68 µM (active)
[16]
  Potency: inactive
Aromatase (Homo sapiens)
  Potency: 18.8 µM (active)
[8]
  Potency: 9.44 µM (active)
[13]
  Potency: inactive
[15]
  Potency: inactive
